Source: article PMC9911399, “Two distinct binding modes provide the RNA-binding protein RbFox with extraordinary sequence specificity”
Numbering of substitutions follows the chain as printed; changes in the protein carry UniProt numbers. The full ranking holds about 16,000 sequences; the median of “ka relative to ugcaugu” is about 0.096, and the highest 2% start at about 0.35. Many of the other results were omitted from the sample, so the highest values are more common in it than they were.

T1: RBFOX1 RRM RbFoxmut (Fox-RRM*) (Homo sapiens, UniProt Q9NWB1 109-208, R118D;E147R;N151S;E152T)
T1 sequence: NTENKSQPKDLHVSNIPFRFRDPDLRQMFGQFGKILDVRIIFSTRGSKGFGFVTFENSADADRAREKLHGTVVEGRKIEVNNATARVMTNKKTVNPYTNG

B1: GCAACGU (DNA:RNA)
RNA: GGGAGACCGGAAUUCAGAUUGUCCGCAACGUUUAAAUCCCGUCGUAGCCACCA
DNA 1: CAATCTGAATTCCGGTCTCCC
DNA 2: TGGTGGCTACGACGGGATT
B2: UGGCAUC (DNA:RNA)
RNA: GGGAGACCGGAAUUCAGAUUGUCCUGGCAUCUUAAAUCCCGUCGUAGCCACCA
DNA 1: CAATCTGAATTCCGGTCTCCC
DNA 2: TGGTGGCTACGACGGGATT
B3: UGGCAUA (DNA:RNA)
RNA: B2 RNA with C31A
DNA 1: CAATCTGAATTCCGGTCTCCC
DNA 2: TGGTGGCTACGACGGGATT
B4: UGGCAUG (DNA:RNA)
RNA: B2 RNA with C31G
DNA 1: CAATCTGAATTCCGGTCTCCC
DNA 2: TGGTGGCTACGACGGGATT
B5: UGGCACC (DNA:RNA)
RNA: B2 RNA with U30C
DNA 1: CAATCTGAATTCCGGTCTCCC
DNA 2: TGGTGGCTACGACGGGATT
B6: UGGCAGA (DNA:RNA)
RNA: B2 RNA with U30G, C31A
DNA 1: CAATCTGAATTCCGGTCTCCC
DNA 2: TGGTGGCTACGACGGGATT
B7: UGGCAUU (DNA:RNA)
RNA: B2 RNA with C31U
DNA 1: CAATCTGAATTCCGGTCTCCC
DNA 2: TGGTGGCTACGACGGGATT
B8: UAUCAAU (DNA:RNA)
RNA: B2 RNA with G26A, G27U, U30A, C31U
DNA 1: CAATCTGAATTCCGGTCTCCC
DNA 2: TGGTGGCTACGACGGGATT
B9: CCACUGA (DNA:RNA)
RNA: B1 RNA with G25C, A28C, C29U, U31A
DNA 1: CAATCTGAATTCCGGTCTCCC
DNA 2: TGGTGGCTACGACGGGATT
B10: UCUUCCC (DNA:RNA)
RNA: B1 RNA with G25U, A27U, A28U, G30C, U31C
DNA 1: CAATCTGAATTCCGGTCTCCC
DNA 2: TGGTGGCTACGACGGGATT
B11: UUAUACA (DNA:RNA)
RNA: B2 RNA with G26U, G27A, C28U, U30C, C31A
DNA 1: CAATCTGAATTCCGGTCTCCC
DNA 2: TGGTGGCTACGACGGGATT
B12: CAUUUCC (DNA:RNA)
RNA: B2 RNA with U25C, G26A, G27U, C28U, A29U, U30C
DNA 1: CAATCTGAATTCCGGTCTCCC
DNA 2: TGGTGGCTACGACGGGATT
B13: UUGUAUG (DNA:RNA)
RNA: B2 RNA with G26U, C28U, C31G
DNA 1: CAATCTGAATTCCGGTCTCCC
DNA 2: TGGTGGCTACGACGGGATT
B14: UAUGUCC (DNA:RNA)
RNA: B2 RNA with G26A, G27U, C28G, A29U, U30C
DNA 1: CAATCTGAATTCCGGTCTCCC
DNA 2: TGGTGGCTACGACGGGATT
B15: GGAUGUG (DNA:RNA)
RNA: B1 RNA with C26G, A28U, C29G, G30U, U31G
DNA 1: CAATCTGAATTCCGGTCTCCC
DNA 2: TGGTGGCTACGACGGGATT
B16: CGUUGUG (DNA:RNA)
RNA: B2 RNA with U25C, G27U, C28U, A29G, C31G
DNA 1: CAATCTGAATTCCGGTCTCCC
DNA 2: TGGTGGCTACGACGGGATT
B17: GUAUGUG (DNA:RNA)
RNA: B1 RNA with C26U, A28U, C29G, G30U, U31G
DNA 1: CAATCTGAATTCCGGTCTCCC
DNA 2: TGGTGGCTACGACGGGATT
B18: UUAUGUA (DNA:RNA)
RNA: B2 RNA with G26U, G27A, C28U, A29G, C31A
DNA 1: CAATCTGAATTCCGGTCTCCC
DNA 2: TGGTGGCTACGACGGGATT
B19: GGAGAUG (DNA:RNA)
RNA: B2 RNA with U25G, G27A, C28G, C31G
DNA 1: CAATCTGAATTCCGGTCTCCC
DNA 2: TGGTGGCTACGACGGGATT
B20: GUGUAUG (DNA:RNA)
RNA: B2 RNA with U25G, G26U, C28U, C31G
DNA 1: CAATCTGAATTCCGGTCTCCC
DNA 2: TGGTGGCTACGACGGGATT
B21: CGUGUCG (DNA:RNA)
RNA: B2 RNA with U25C, G27U, C28G, A29U, U30C, C31G
DNA 1: CAATCTGAATTCCGGTCTCCC
DNA 2: TGGTGGCTACGACGGGATT
B22: GGAUGUC (DNA:RNA)
RNA: B2 RNA with U25G, G27A, C28U, A29G
DNA 1: CAATCTGAATTCCGGTCTCCC
DNA 2: TGGTGGCTACGACGGGATT
B23: CUAUGUG (DNA:RNA)
RNA: B1 RNA with G25C, C26U, A28U, C29G, G30U, U31G
DNA 1: CAATCTGAATTCCGGTCTCCC
DNA 2: TGGTGGCTACGACGGGATT
B24: GUGUCCG (DNA:RNA)
RNA: B1 RNA with C26U, A27G, A28U, G30C, U31G
DNA 1: CAATCTGAATTCCGGTCTCCC
DNA 2: TGGTGGCTACGACGGGATT

These binders were tested against T1, RBFOX1 RRM RbFoxmut (Fox-RRM*) (assay: EMSA; HiTS-Eq, 1 nM pool, 10 min; buffer printed only for the single-RNA assays: 10 mM Tris pH 7.5, 150 mM NaCl, 3.4 mM EDTA, 0.001% NP-40, 30 C). Conditions: tags: His6 N-terminal (pET28a); label: 5' 32P.
Method in brief: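 Purified RbFox RRM, wild type or mutant, was incubated for 10 min in 50 µL with 1 nM of a 5′-radiolabelled RNA pool carrying 7 randomized nucleotides, whose flanks were annealed to DNA oligonucleotides, over a series of increasing protein concentrations. Unbound RNA was resolved on 8% native PAGE, cut out, reverse-transcribed, barcoded by PCR and sequenced on an Illumina HiSeq 2500. Relative association constants were derived from changes in read counts for each RNA species versus the control reaction and normalised to the cognate motif.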
In the case of B1, the binding signal is reported as 0.094 KA relative to UGCAUGU.
For B2, the binding signal was 0.411 KA relative to UGCAUGU.
B3 was tested, and the binding signal was 0.127 KA relative to UGCAUGU.
For B4, the binding signal was 1.17 KA relative to UGCAUGU.
With B5 the binding signal was 0.113 KA relative to UGCAUGU.
With B6 the binding signal was 0.0918 KA relative to UGCAUGU.
For B7, the binding signal was 0.1 KA relative to UGCAUGU.
With B8 the binding signal was 0.0491 KA relative to UGCAUGU.
B9 was tested, and the binding signal was 0.123 KA relative to UGCAUGU.
In the case of B10, the binding signal is reported as 0.0652 KA relative to UGCAUGU.
For B11, the binding signal was 0.0696 KA relative to UGCAUGU.
With B12 the binding signal was 0.0842 KA relative to UGCAUGU.
For B13, the binding signal was 1.24 KA relative to UGCAUGU.
With B14 the binding signal was 0.107 KA relative to UGCAUGU.
In the case of B15, the binding signal is reported as 0.451 KA relative to UGCAUGU.
B16 was tested, and the binding signal was 0.17 KA relative to UGCAUGU.
B17 was tested, and the binding signal was 0.787 KA relative to UGCAUGU.
For B18, the binding signal was 0.19 KA relative to UGCAUGU.
With B19 the binding signal was 0.312 KA relative to UGCAUGU.
B20 was tested, and the binding signal was 1.38 KA relative to UGCAUGU.
With B21 the binding signal was 0.126 KA relative to UGCAUGU.
B22 was tested, and the binding signal was 0.295 KA relative to UGCAUGU.
For B23, the binding signal was 0.134 KA relative to UGCAUGU.
For B24, the binding signal was 0.216 KA relative to UGCAUGU.
